Consider 18 molecules from PubChem BioAssay (EPA / NIEHS).

Where “and” joins values, the source holds several entries; their conditions need not be identical. Equal entries are not always repeated. The source holds several records for some structures; these can differ, active in one and inactive in another. Calls of active or inactive are those of the source. How the source made its calls: active means hit-call score of the fitted dose curve at least 0.9, where 1 is the maximum; inactive means score below 0.9.

Read-out in assay [1]: Vascular cell adhesion molecule 1 (VCAM1), VCAM1 (gene 7412)
Kind of assay: BSK_IMphg_VCAM1: BioMAP Diversity Plus: IMphg Assay for Vascular cell adhesion molecule 1 (VCAM1) Biomarker Activity (AID 2284286). To be noted: primary human endothelial cells with macrophages. In a few lines:
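ELISA read-out of VCAM-1 on venular endothelial cell/macrophage co-cultures at 24 h post-treatment, with DMSO as baseline and positive-direction fitting. Parallel sulforhodamine B total-protein staining (560 nm) served as the overt cytotoxicity measure.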

Read-out in assay [2]: Intercellular Adhesion Molecule 1 (ICAM1), ICAM1 (gene 3383)
Description: BSK_hDFCGF_ICAM1: BioMAP Diversity Plus: hDFCGF Assay for Intercellular Adhesion Molecule 1 (ICAM1) Biomarker Activity (AID 2284287). To be noted: primary human foreskin fibroblasts. In a few lines:
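ICAM-1 ELISA readout 24 h after dosing, DMSO as baseline, in human dermal foreskin fibroblast cultures. Cytotoxicity checked in parallel wells by SRB staining (0.1% SRB, 10% TCA fixation, 560 nm).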

Read-out in a further assay: CD40, CD40 (gene 958)
Kind of assay: BSK_IMphg_CD40: BioMAP Diversity Plus: IMphg Assay for CD40 Biomarker Activity (AID 2284288). To be noted: primary human endothelial cells with macrophages. In a few lines: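 ELISA read-out of cell-surface CD40 at 24 h in human venular endothelial cell/macrophage co-cultures. Activity fitted in the positive direction against DMSO; parallel SRB staining (560 nm) gauges overt cytotoxicity.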

Read-out in assay [3]: TIMP metallopeptidase inhibitor 2 (TIMP2), TIMP2 (gene 7077)
Description: BSK_hDFCGF_TIMP2: BioMAP Diversity Plus: hDFCGF Assay for TIMP metallopeptidase inhibitor 2 (TIMP2) Biomarker Activity (AID 2284289). To be noted: primary human foreskin fibroblasts. In short, it runs like this: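 Primary human foreskin fibroblasts in the hDFCGF system, dosed for 24 h; TIMP-2 level measured by ELISA, fitted in the positive direction against DMSO; cytotoxicity checked in parallel by sulforhodamine B total protein staining.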

Read-out in assay [4]: Interleukin-1 alpha (IL1a), IL1A (gene 3552)
Description: BSK_IMphg_IL1a: BioMAP Diversity Plus: IMphg Assay for Interleukin-1 alpha (IL1a) Biomarker Activity (AID 2284290). To be noted: primary human endothelial cells with macrophages. In short, it runs like this: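 IL-1α is quantified by ELISA at 24 h in the endothelial/macrophage IMphg co-culture, with gain of signal fitted relative to DMSO. Parallel SRB total-protein staining flags overt toxicity.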

Read-out in assay [5]: E-selectin (Homo sapiens) (UniProt P16581)
Kind of assay: BSK_IMphg_ESelectin: BioMAP Diversity Plus: IMphg Assay for Eselectin Biomarker Activity (AID 2284291). To be noted: primary human endothelial cells with macrophages. In a few lines: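 Analysed against DMSO baseline in the positive fitting direction, this endpoint is an ELISA read of E-selectin. It comes from human venular endothelial cells co-cultured with macrophages, sampled 24 h post-dose.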

Read-out in assay [6]: Macrophage colony-stimulating factor (MCSF), CSF1 (gene 1435)
Description: BSK_IMphg_MCSF: BioMAP Diversity Plus: IMphg Assay for Macrophage colony-stimulating factor (MCSF) Biomarker Activity (AID 2284293). The note with it: primary human endothelial cells with macrophages. In a few lines: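 M-CSF was measured by ELISA in human venular endothelial cell/macrophage co-cultures dosed for 24 hours. Sulforhodamine B staining of parallel cultures assessed cytotoxicity; data fitted against DMSO baseline.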

Read-out in assay [7]: Interleukin-10 (IL10), IL10 (gene 3586)
Description: BSK_IMphg_IL10: BioMAP Diversity Plus: IMphg Assay for Interleukin-10 (IL10) Biomarker Activity (AID 2284294). The note with it: primary human endothelial cells with macrophages. In a few lines:
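IL-10 read by ELISA after 24 h chemical exposure of primary human venular endothelial cell/macrophage cocultures, with DMSO as baseline. Parallel SRB staining (560 nm) gauged overt cytotoxicity.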

Read-out in assay [8]: Thrombomodulin, THBD (gene 7056)
Kind of assay: BSK_LPS_Thrombomodulin: BioMAP Diversity Plus: LPS Assay for Thrombomodulin Biomarker Activity (AID 2284296). To be noted: primary human HUVEC with PBMC. In a few lines: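 Thrombomodulin on the surface of LPS-activated endothelial/PBMC co-cultures was quantified by ELISA at 24 hours post-dosing, with DMSO as baseline. Parallel SRB total-protein staining flagged overt cytotoxicity.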

The nature of assay [9]: IUF_NPC2c_oligodendrocyte_migration_120hr: Leibniz Research Institute for Environmental Medicine (IUF) 120-hour Neural Progenitor Cell Migration Assay for Oligodendrocyte Migration (NPC2c) (AID 2284297).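 Further: O4-positive oligodendrocyte migration distance divided by radial glia migration distance.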 In a few lines: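 Using fetal brain neural progenitor spheres differentiating in N2 medium at 37C, compounds were present for 120 h. Oligodendrocyte migration distance, normalized to radial glia migration, was measured from imaged O4 staining.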

Chain of E-selectin (Homo sapiens) (P16581 whole entry, looked up): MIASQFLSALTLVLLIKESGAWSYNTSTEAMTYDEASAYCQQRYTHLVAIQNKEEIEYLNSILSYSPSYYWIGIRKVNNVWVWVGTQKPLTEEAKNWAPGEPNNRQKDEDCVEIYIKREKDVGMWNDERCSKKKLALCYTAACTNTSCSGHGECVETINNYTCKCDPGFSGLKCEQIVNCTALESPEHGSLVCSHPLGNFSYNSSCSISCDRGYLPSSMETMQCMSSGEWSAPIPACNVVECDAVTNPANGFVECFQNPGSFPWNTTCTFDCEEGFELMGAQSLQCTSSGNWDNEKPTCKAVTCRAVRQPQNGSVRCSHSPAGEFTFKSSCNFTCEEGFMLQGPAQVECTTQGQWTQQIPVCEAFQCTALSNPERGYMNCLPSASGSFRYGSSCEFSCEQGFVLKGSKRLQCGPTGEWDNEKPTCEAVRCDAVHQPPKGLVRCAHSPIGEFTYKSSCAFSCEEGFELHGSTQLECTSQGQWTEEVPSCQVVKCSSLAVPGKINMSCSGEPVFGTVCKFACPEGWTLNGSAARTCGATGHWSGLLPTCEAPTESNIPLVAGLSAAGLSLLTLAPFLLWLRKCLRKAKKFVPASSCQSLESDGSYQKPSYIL

Broadly, the AC50 is the concentration giving half of the maximal activity seen. For the molecule `C=CC(=O)OCCC(F)(F)C(F)(F)C(F)(F)C(F)(F)C(F)(F)C(F)(F)C(F)(F)C(F)(F)F`, the outcome in [1] was “inactive”; in assay [2] it was “inactive”; with CD40, CD40 (gene 958) it was “inactive”; in assay [3], “inactive”; in assay [4], “inactive”; in assay [5], “inactive”. Further, the outcome in assay [6], in [7] and in assay [8] was inactive. Moreover, the values for the AC50 in assay [2] and in assay [8] were 1.19 µM (active) and 2.94 µM (active), respectively.
For `OCC(F)(F)C(F)(F)C(F)(F)C(F)(F)C(F)(F)C(F)(F)C(F)(F)C(F)(F)C(F)(F)C(F)(F)C(F)(F)F`, the outcome in assay [1], in assay [2], in assay [3], in assay [4], in assay [6] and in assay [7] was inactive. Moreover, in assay [8], the result was inactive. Besides, the AC50 with CD40, CD40 (gene 958) was 1.35 µM (active); in [5] it was 155 nM (active) and 396 nM (active); in [7], 835 nM (active).
As to `CC(C)c1c(C(=O)Nc2ccccc2)c(-c2ccccc2)c(-c2ccc(F)cc2)n1CC[C@@H](O)C[C@@H](O)CC(=O)O`, the molecule was called inactive in assay [9].
As for `CCCCCCCCCCCC`, the AC50 in assay [2] is 11.7 µM (active) and 10.3 µM (active); in [3], 12.6 µM (active) and 5.39 µM (active); in assay [8], 35.4 µM (active). In addition, the result in assay [8] was inactive.
`O=C(O)CCC(F)(F)C(F)(F)C(F)(F)C(F)(F)C(F)(F)C(F)(F)F`: the outcome in [1] is “inactive”; in assay [2] it was “inactive”; in the assay with CD40, CD40 (gene 958), “inactive”; in assay [3] it was “inactive”; in [5], “inactive”; in [6], “inactive”. In addition, the result in assay [8] was inactive. The half-maximal activity concentration (AC50) in assay [4] was 5.95 µM (active) and 16.4 µM (active) and 20.5 µM (active); in [7], 38 µM (active) and 30 µM (active).
As to `O=S(=O)(O)C(F)(F)C(F)(F)C(F)(F)C(F)(F)C(F)(F)C(F)(F)C(F)(F)C(F)(F)C(F)(F)C(F)(F)F`, the outcome in assay [1], in assay [2], in assay [3], in assay [4], in assay [5] and in assay [6] was inactive. The outcome in assay [7] and in assay [8] was inactive. Also, the AC50 with CD40, CD40 (gene 958) is 10.6 µM (active) and 6.06 µM (active); in assay [7], 13300 nM (active).
As for `O=C1NS(=O)(=O)c2ccccc21`, the result in assay [2], in assay [3], in assay [8] and in assay [9] was inactive. Further, in assay [8], the AC50 is 1.09 µM (active).
Consider `CN(Cc1cnc2nc(N)nc(N)c2n1)c1ccc(C(=O)N[C@@H](CCC(=O)O)C(=O)O)cc1`, for which the outcome in assay [1] was “inactive”; in assay [2], “inactive”; in the assay with CD40, CD40 (gene 958), “inactive”; in assay [3] it was “inactive”; in assay [4], “inactive”; in [5], “inactive”. In addition, the result in assay [6], in assay [7] and in assay [8] was inactive.
In the case of `Oc1ccc(Cc2ccccc2O)cc1`, the outcome in [2], in [3] and in assay [8] was inactive.
As for `O=P(O)(O)CCC(F)(F)C(F)(F)C(F)(F)C(F)(F)C(F)(F)C(F)(F)F`, the outcome in assay [1] is “inactive”; in assay [2] it was “inactive”; with CD40, CD40 (gene 958) it was “inactive”; in assay [3] it was “inactive”; in [4], “inactive”; in [5], “inactive”. The result in assay [6], in assay [7] and in [8] was inactive. Also, the AC50 in [8] is 0.219 µM (active).
`O=P(O)(O)CCC(F)(F)C(F)(F)C(F)(F)C(F)(F)C(F)(F)C(F)(F)C(F)(F)C(F)(F)F`: the outcome is “inactive” in assay [1]; “inactive” in assay [2]; “inactive” in the assay with CD40, CD40 (gene 958); “inactive” in [3]; “inactive” in assay [4]; “inactive” in assay [6]. Moreover, the outcome in assay [8] was inactive. The AC50 in assay [2] is 25.7 µM (active); in [5], 37.8 µM (active) and 34.5 µM (active); in assay [7], 39.7 µM (active) and 31.3 µM (active).
On to `CN(CCO)S(=O)(=O)C(F)(F)C(F)(F)C(F)(F)C(F)(F)C(F)(F)C(F)(F)C(F)(F)C(F)(F)F`, for which the outcome is “inactive” in assay [1]; “inactive” in [2]; “inactive” in the assay with CD40, CD40 (gene 958); “inactive” in assay [4]; “inactive” in assay [5]; “inactive” in [6]. In addition, the result in assay [7] and in [8] was inactive. For the same molecule, the AC50 in [3] is 30.1 nM (active) and 23.8 nM (active).
As to `O=C(O)C(F)(F)OC(F)(F)C(F)(F)OC(F)(F)C(F)(F)OC(F)(F)C(F)(F)C(F)(F)C(F)(F)F`, the AC50 is 51.8 µM (active) and 48.8 µM (active) in [1]; 19.7 µM (active) and 17.2 µM (active) in assay [2]; 42.4 µM (active) and 40.9 µM (active) with CD40, CD40 (gene 958); 7.91 µM (active) and 7.94 µM (active) in assay [3]; 44.1 µM (active) and 22.4 µM (active) in [4]; 40.8 µM (active) and 31.9 µM (active) in assay [5]. The half-maximal activity concentration (AC50) in assay [7] was 53.4 µM (active) and 56.3 µM (active); in assay [8], 45.8 µM (active) and 44.1 µM (active). Also, the outcome in assay [6] was inactive.
For `CC(=O)Nc1ccc(O)cc1`, the call in assay [9] was inactive.
In the case of `O=C(CC(=O)C(F)(F)C(F)(F)C(F)(F)F)c1cccs1`, the AC50 in assay [1] was 50.5 µM (active) and 43.4 µM (active); in [3], 7.8 µM (active); in assay [4] it was 47.6 µM (active); in [5], 40.3 µM (active) and 42 µM (active); in assay [7], 22 µM (active) and 29.2 µM (active); in [8], 55.5 µM (active) and 54.2 µM (active). For the same molecule, the outcome in assay [2] is “inactive”; with CD40, CD40 (gene 958), “inactive”; in assay [3], “inactive”; in [4], “inactive”; in assay [6], “inactive”.
Consider `Oc1c(Cl)cc(Cl)cc1Sc1cc(Cl)cc(Cl)c1O`, for which the AC50 is 2.56 µM (active) and 2.73 µM (active) in assay [2]; 2.33 µM (active) and 1.67 µM (active) in assay [3]. For the same molecule, the result in assay [8] was inactive.
As for `O=C(O)CCC(F)(F)C(F)(F)C(F)(F)C(F)(F)C(F)(F)F`, the outcome in [1] is “inactive”; in [2], “inactive”; in the assay with CD40, CD40 (gene 958) it was “inactive”; in assay [3] it was “inactive”; in assay [4], “inactive”; in assay [5], “inactive”. Besides, the outcome in [6], in assay [7] and in assay [8] was inactive. The AC50 in [4] was 9.45 µM (active).
Regarding `O=C(CCCN1CCC(O)(c2ccc(Cl)cc2)CC1)c1ccc(F)cc1`, the outcome in assay [9] was inactive.
